High-throughput results (PubChem BioAssay)
Rows were chosen to be rich in hits. Some 22% of all compounds tested hit in one or more screens of this group.
CYP2C19 inh – inhibitors of human CYP2C19. P33261. CYP2C19 Supersomes, luciferin-H EGE luminescence, 30 min. inhibition, % at 5 µM. hit rate 21% among 96,000. AID 778;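 active means CYP2C19 inhibition above a set limit at 5 µM in the primary screen, cut at about 50% in these data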;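 further: plate controls were negative control wells for no effect and 2.5 mM tranylcypromine positive control for full effect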
CYP2C9 inhib – inhibitors of human CYP2C9; P11712; CYP2C9 Supersomes, luciferin-H conversion, luminescence; inhibition, % at 5 µM; hit rate 20% among 96,000;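 active means blocking of liver enzyme CYP2C9 beyond about 50% at 5 µM, limit read from the data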
Target sequence (P11712 whole entry, looked up): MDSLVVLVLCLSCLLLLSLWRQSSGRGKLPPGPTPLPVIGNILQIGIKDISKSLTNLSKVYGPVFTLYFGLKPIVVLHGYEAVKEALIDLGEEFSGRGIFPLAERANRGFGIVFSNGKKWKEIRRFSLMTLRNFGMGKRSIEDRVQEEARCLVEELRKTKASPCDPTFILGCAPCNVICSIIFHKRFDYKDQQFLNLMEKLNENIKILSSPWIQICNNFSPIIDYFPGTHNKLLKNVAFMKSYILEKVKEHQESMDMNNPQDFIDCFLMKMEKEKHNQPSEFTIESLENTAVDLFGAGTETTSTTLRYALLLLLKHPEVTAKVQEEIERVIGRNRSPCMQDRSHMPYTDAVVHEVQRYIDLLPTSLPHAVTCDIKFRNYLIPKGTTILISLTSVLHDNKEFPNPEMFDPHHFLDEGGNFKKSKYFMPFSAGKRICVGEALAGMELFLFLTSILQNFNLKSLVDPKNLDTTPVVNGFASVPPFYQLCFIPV
CYP2C19 act – increases human CYP2C19 enzyme activity. recombinant CYP2C19, luciferin-H EGE luminescence; hits give high values; 0 = fully inhibited enzyme, 1 = untreated enzyme. activation factor at 5 µM. 96,000 tested, under 10 active;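 active means activation factor of at least 2 at 5 µM in the primary screen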;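 further: 0 = wells with 2.5 mM tranylcypromine and 1 = vehicle-only wells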
Measles CPE – protection of cells from measles virus. Measles virus-infected cells, CPE protection, absorbance. protection (pct of control), % at 4 µM. hit rate 1.5% among 140,000. AID 841; in the data active means protection mostly above about 24%, no sharp cut-off; inactive means mostly below about 26%
CYP2C9 act – activators of human CYP2C9. activation factor at 5 µM. recombinant CYP2C9, luciferin-H conversion, luminescence; hits give high values; factor 1 = untreated enzyme, 0 = blocked. hit rate 1.4% among 96,000;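 active means activation factor of 2 or more for CYP2C9 at a 5 µM dose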;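 further: 0 = sulfaphenazole-blocked wells and 1 = vehicle-only wells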
* hit, by the source's call; x = not tested or not shown.

SMILES | CYP2C19 inh | CYP2C9 inhib | CYP2C19 act | Measles CPE | CYP2C9 act
CCOC(=O)c1c(C)[nH]c(C(=O)CN2C(=O)NC(CC)(c3ccccc3)C2=O)c1C (centres undefined) | 64* | 67* | 0.4 | 4 | 0.3
Cc1oc(C(C)(C)C)cc1C(=O)N1CCCC1C(=O)O (centres undefined) | x | x | x | 26* | x
Cc1ccc(N2CC(C(=O)N3CCc4ccccc4C3)CC2=O)cc1 (centres undefined) | 37 | 67* | 0.6 | 5 | 0.3
CCc1cc(C(=O)Nc2ccccc2)cs1 | 76* | 48 | 0.2 | 3 | 0.5
Cc1cccc(C)c1Nc1nnc(SCC(=O)NCc2cccs2)s1 | x | x | x | 13 | x
Cn1c(N)c(C(=O)COC(=O)C2(c3cccc(F)c3)CCCC2)c(=O)n(C)c1=O | 19 | 36 | 0.8 | 8 | 0.6
COc1ccc2c(c1)c1nc3ccccc3nc1n2Cc1ccc(OC(C)C)c(OC)c1 | x | x | x | 14 | x
Cc1c(NC(=S)NC(=O)c2cc3ccccc3o2)c(=O)n(-c2ccccc2)n1C | x | x | x | 38 | x
Cc1cccc(-n2nnnc2SCC(=O)c2cc(C)n(CC3CCCO3)c2C)c1 (centres undefined) | 90* | -63 | 0.1 | 48 | 1.6
O=C1C(CCS(=O)c2ccccc2)C(=O)N(c2ccccc2)N1c1ccccc1 (centres undefined) | x | x | x | 44 | x
CC1CCN(C(=O)c2cc3ccccc3o2)CC1 | 86* | 22 | 0.1 | -1 | 0.8
CC(C)Cn1c(CCCNC(=O)c2ccc(F)cc2)nc2ccccc21 | 23 | 6 | 0.8 | 2 | 0.9
Cc1ccc(C(CC(=O)O)C2CCOC(C)(C)C2)cc1 (centres undefined) | -3 | -15 | 1 | 5 | 1.1
CCOc1cc(C2C(C#N)=C(N)Oc3n[nH]c(C)c32)ccc1OCCN1CCOCC1 (centres undefined) | 3 | 0 | 1 | 5 | 1
CCn1nc(C)c(C2C(C#N)=C(N)OC3=C2C(=O)CC(C)(C)C3)c1C (centres undefined) | x | x | x | 11 | x
Cc1ccc(C(=O)ONc2ccc(N=O)cc2)cc1 | -4 | 93* | 1 | 9 | 0.1
NCCc1nnc(SCc2c(F)cccc2Cl)o1 | 62* | 53* | 0.4 | 11 | 0.5
CC(=O)Nc1cc2c(cc1C(C)=O)OCCO2 | 26 | 14 | 0.7 | 8 | 0.9
O=C(NC(NC1CCS(=O)(=O)C1)C(=O)c1ccccc1)c1ccc(Cl)cc1 (centres undefined) | 13 | 4 | 0.9 | 1 | 1
CC1CCC(NC(=O)c2cnccn2)CC1 (centres undefined) | 23 | 35 | 0.8 | 15 | 0.7
O=C(NCCCN1CCCC1=O)c1ccccc1NS(=O)(=O)c1ccc(Br)cc1 | 35 | 80* | 0.7 | 19 | 0.2
Cc1ccc(CNC(=O)CN(C)S(=O)(=O)c2cccc3cccnc23)cc1 | 88* | 42 | 0.1 | 15 | 0.6
O=C(c1ccc(Cl)c(Cl)c1)N(Cc1ccco1)c1ccc(O)cc1 | 99* | 98* | 0 | 7 | 0
CCOc1ccc(CCNC(=O)c2cc3sc(Cl)cc3n2C)cc1OCC | 14 | 2 | 0.9 | 16 | 1
O=C(CCCOc1ccccc1)NC1CCCc2ccccc21 (centres undefined) | x | x | x | 8 | x
SMILES | CYP2C19 inh | CYP2C9 inhib | CYP2C19 act | Measles CPE | CYP2C9 act
O=C(c1ccc(F)cc1)N1CCCCC(Sc2nnnn2-c2ccccc2)C1=O (centres undefined) | 73* | 74* | 0.3 | 6 | 0.3
Cc1ccc(NC(=O)NC2(C(=O)NCc3ccco3)CCCCC2)cc1 | 93* | 54* | 0.1 | 1 | 0.5
O=S(=O)(c1ccc(S(=O)(=O)N(Cc2cccs2)CC2CCCO2)cc1)N1CCCCC1 (centres undefined) | 73* | 83* | 0.3 | 9 | 0.2
CC(=O)Nc1cccc(NC(=O)C2CCCN2C(=O)Nc2cccc(C)c2)c1 (centres undefined) | -6 | -4 | 1.1 | 20 | 1
CC(C)Nc1nc(NC(C)C)nc(N(C#N)CCOc2ccc(Cl)cc2Cl)n1 | x | x | x | 2 | x
O=C(C1CCCN(S(=O)(=O)c2cnc[nH]2)C1)N1CC(=O)N(CCc2ccccc2)C(=O)C1 (centres undefined) | 12 | 28 | 0.9 | 6 | 0.7
CCOC(=O)N1CCN(CC(=O)c2c[nH]c3ccc(F)cc23)CC1 | 46 | 51* | 0.5 | 5 | 0.5
CCOC(=O)CCc1c(C)nc(SCCN2CCCC2)c(C#N)c1C | 30 | 36 | 0.7 | 5 | 0.6
CN1CCN(C(=O)c2ccccc2NC(=O)C(C)(C)C)CC1 | x | x | x | 9 | x
CCOc1ccc(-n2c(SCC(=O)c3c(N)n(C)c(=O)n(C)c3=O)nnc2-c2cccnc2)cc1 | x | x | x | 22 | x
O=C(c1ccc(CS(=O)(=O)c2ccc(Br)cc2)o1)N1CCN(c2ccccn2)CC1 | 28 | 69* | 0.7 | 6 | 0.3
CC(C)(C)C(=O)Oc1cc(N)n(S(=O)(=O)c2ccc(F)cc2)n1 | 59* | 75* | 0.4 | 7 | 0.2
Cc1nc(C(=O)Nc2cccc(Cl)c2)nn1-c1cc(OC(C)C)c(Cl)cc1Cl | 62* | 70* | 0.4 | 9 | 0.3
COC(=O)C1(C(O)C(=O)c2ccc(C)cc2C)CCCCC1 (centres undefined) | 64* | 37 | 0.4 | 10 | 0.6
Cc1ccc(-c2noc(C3CCCN(C(=O)c4c(F)cccc4F)C3)n2)cc1 (centres undefined) | 78* | 91* | 0.2 | 3 | 0.1
COc1ccc(NC(C)=O)cc1NC(=O)CSc1nc2ncccc2[nH]1 | 29 | 56* | 0.7 | 8 | 0.4
COP(=O)(OC)C(Nc1ccc(C)cc1)c1ccc([N+](=O)[O-])cc1 (centres undefined) | x | x | x | 16 | x
O=C(c1ccc(S(=O)(=O)N2CCOCC2)cc1)N1CCCc2ccccc21 | 56* | 28 | 0.4 | 17 | 0.7
O=C(CSc1nc2cc(Cl)ccc2s1)N1CCCc2ccccc21 | 44 | 62* | 0.6 | 10 | 0.4
Cc1cccc(NC(=O)Cn2c(C)c(C#N)c3ccccc32)c1C | 87* | 87* | 0.1 | 6 | 0.1
CCCCOC(=O)Nc1cc(C(=O)OC)ccc1C(=O)OC | 15 | 23 | 0.8 | 14 | 0.8
O=C(OCCN1C(=O)CCC1=O)c1ccc(S(=O)(=O)N2CCCCC2)cc1 | -3 | 8 | 1 | 6 | 0.9
CCN(CC)S(=O)(=O)c1ccc(OC)c(NC(=O)c2cc([N+](=O)[O-])ccc2Cl)c1 | 5 | 32 | 0.9 | 7 | 0.7
CC1Cc2nc(SCC(=O)N3CCCc4ccccc43)n(C)c(=O)c2S1 (centres undefined) | x | x | x | 9 | x
CCOc1ccc(C(=O)NC(=S)Nc2cccc(NC(=O)c3ccco3)c2)cc1[N+](=O)[O-] | x | x | x | 10 | x
O=C(NCCc1c[nH]c2ccccc12)Nc1ccccc1 | 91* | -20 | 0.1 | 2 | 1.2
Cc1c(C(=O)O)[nH]c2c1C(=O)CC(c1ccccc1)C2 (centres undefined) | -16 | -8 | 1.2 | 7 | 1.1
O=C(Cn1nnc(-c2ccccc2NC(=O)c2cccs2)n1)Nc1ccccc1 | 23 | 76* | 0.8 | 13 | 0.2
Fc1ccc(Cn2c(SCc3ccc(F)c(C(F)(F)F)c3)nnc2C(F)(F)F)cc1 | 64* | 56* | 0.4 | 7 | 0.4
